Assay results taken from PubChem BioAssay (NCATS).
Active and inactive are the calls of the source. The call rests on the fitted dose curve; in most records, active means well fitted curve in the direction sought with a large enough effect (not every such curve was filed as active); inconclusive means small, poorly fitted or top-dose-only effect, or effect the other way, or another doubt; inactive means no such curve, though single readings can be large or run the other way.

biological target: Pyruvate kinase PKM (Homo sapiens) (UniProt P14618); assay: qHTS Assay for Activators of Human Muscle Pyruvate Kinase (AID 954); conditions: purified human muscle pyruvate kinase, luciferase-coupled luminescence, 1 h; series mostly up to 57.5 µM
Sequence (P14618 whole entry, looked up): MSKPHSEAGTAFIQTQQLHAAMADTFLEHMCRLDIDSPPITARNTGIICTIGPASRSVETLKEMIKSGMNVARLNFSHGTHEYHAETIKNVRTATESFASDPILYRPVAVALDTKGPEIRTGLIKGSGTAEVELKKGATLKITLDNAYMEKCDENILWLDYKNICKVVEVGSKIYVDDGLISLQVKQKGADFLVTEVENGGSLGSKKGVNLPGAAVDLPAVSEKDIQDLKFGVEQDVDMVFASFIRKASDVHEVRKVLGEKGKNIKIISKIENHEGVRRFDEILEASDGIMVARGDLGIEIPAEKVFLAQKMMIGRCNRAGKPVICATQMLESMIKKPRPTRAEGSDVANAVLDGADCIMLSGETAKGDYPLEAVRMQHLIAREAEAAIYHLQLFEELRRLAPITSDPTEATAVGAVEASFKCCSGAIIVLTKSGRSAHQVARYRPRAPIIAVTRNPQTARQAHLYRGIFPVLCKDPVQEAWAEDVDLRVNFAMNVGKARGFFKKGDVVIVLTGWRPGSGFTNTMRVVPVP
Outline: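 Purified human PKM2 (0.1 nM) with 0.5 mM PEP (Km) and 0.1 mM ADP in 50 mM imidazole pH 7.2, KCl, MgCl2, 1 h at room temperature; ATP formed read by coupled luciferase luminescence. Normalized to no-enzyme/110 uM thiadiazolimine inhibition; 0.3 nM enzyme column for activation.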

SMILES	outcome
CCN(CC)CCNC(=O)c1cc(Cl)c(N)cc1OC	inactive
COc1ccc(Cl)cc1C(=O)NCCc1ccc(S(=O)(=O)NC(=O)NC2CCCCC2)cc1	inactive
C#CCN(C)Cc1ccccc1	inactive
CN(C)CCC=C1c2ccccc2CCc2ccccc21	inactive
OCc1cc(C(O)CNCCCCCCOCCCCc2ccccc2)ccc1O (stereo unspecified)	inactive
COC(=O)C1=C(C)NC(C)=C(C(=O)OC)C1c1ccccc1[N+](=O)[O-]	inactive
CCCCCCCCCCCCCCCC(=O)NCCO	inactive
NC(N)=NCCC[C@H](N)C(=O)O	inactive
OCCN1CCN(CCCN2c3ccccc3Sc3ccc(Cl)cc32)CC1	inactive
CN(C)CCCN1c2ccccc2Sc2ccc(Cl)cc21	inactive
C[C@]12C[C@H](O)[C@H]3[C@@H](CCC4=CC(=O)CC[C@@]43C)[C@@H]1CC[C@@H]2C(=O)CO	inactive
C[C@]12CC[C@@H]3c4ccc(O)cc4CC[C@H]3[C@@H]1CCC2=O	inactive
CNCCCC1c2ccccc2C=Cc2ccccc21	inactive
CCCn1cnc2c1c(=O)n(CCCCC(C)=O)c(=O)n2C	inactive
N=c1c[n+](N2CCOCC2)[n-]o1	inactive
CC1=C(CC(=O)O)c2cc(F)ccc2/C1=C\c1ccc(S(C)=O)cc1 (stereo unspecified)	inactive
CC(C)NC[C@H](O)c1ccc(O)c(O)c1	inactive
CC(=O)OCC(=O)[C@@]1(O)CC[C@H]2[C@@H]3CCC4=CC(=O)CC[C@]4(C)[C@H]3C(=O)C[C@@]21C	inactive
NC1CCN(c2cccc(Cl)n2)CC1	inactive
Nc1cc(=O)[nH]c(N)n1	inactive
CC1=C(CC(=O)O)c2cc(F)ccc2/C1=C\c1ccc(S(C)(=O)=O)cc1	inactive
